Experimental data reported in PubChem BioAssay (NCI).
This is part of a sample that, as a whole, favours compounds with a hit. Of some 83,000 tested, about 20% had one in any assay.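 Cells were grown in 96-well plates and exposed to the test compound at a single concentration for 48 hours; results are reported as percent growth, with values below 10 considered active.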 The source made the active and inactive calls.

Experiments:
Test in all cases: NCI-60 one-dose screen, 48 h (100 = growth as untreated, 0 = no growth, -100 = all killed)
Details in all cases: 10 µM unless noted
[1] = system: T-47D breast
[2] = system: BT-549 breast
[3] = system: MDA-MB-435 melanoma
[4] = system: SW-620 colon
[5] = system: MCF7 breast
[6] = system: HCT-116 colon
[7] = system: HCC-2998 colon
[8] = system: KM12 colon

Measured: growth

CCOC(=O)C(Br)=P(c1ccccc1)(c1ccccc1)c1ccccc1
inactive: [1] 97.7% | [2] 117% | [3] 98.6% | [4] 105% | [5] 111% | [6] 110% | [7] 109% | [8] 112%

CCOc1cc(CCNS(=O)(=O)c2ccc(C)cc2)c(C(C)=O)cc1OCC
inactive: [1] 66% [100 µM] | [2] 73.4% [100 µM] | [3] 99.4% [100 µM] | [4] 92.9% [100 µM] | [5] 94.9% [100 µM] | [6] 77.6% [100 µM] | [7] 95.5% [100 µM] | [8] 67.2% [100 µM]

CC1c2ccccc2-c2ccccc2N1C (centres undefined)
inactive: [1] 85.7% | [2] 103% | [3] 119% | [4] 108% | [5] 99.4% | [6] 96% | [7] 105% | [8] 104%

O=C1/C(=C/c2ccccc2O)C(=S)SN1Cc1ccco1
inactive: [1] 54.2% | [2] 93.5% | [3] 56.4% | [4] 108% | [5] 15.7% | [6] 87.1% | [7] 108% | [8] 69.5%

COc1ccccc1-n1c(-c2ccc(O)cc2C)cn2c3c(=O)[nH]c(=O)n(C)c3nc12
inactive: [1] 77.3% | [2] 135% | [3] 101% | [4] 94.7% | [5] 91.7% | [6] 97% | [7] 104% | [8] 103%

CC12CCC3C(=CCc4cc(O)ccc43)C1CCC2=O (centres undefined)
inactive: [1] 104% | [2] 99.5% | [3] 73% | [4] 106% | [5] 120% | [6] 102% | [7] 111% | [8] 108%

FCc1ncc(-c2ccc(C(F)(F)F)cc2)c(NC2CCCCCC2)n1
inactive: [7] 13.4% [100 µM]
active: [1] -10.9% [100 µM] | [2] -50.1% [100 µM] | [3] -6.34% [100 µM] | [4] 4.08% [100 µM] | [5] 1.01% [100 µM] | [6] -2.53% [100 µM] | [8] -59.8% [100 µM]

Cc1cc2c(cc1C)[n+](Cc1ccc3ccccc3c1)cn2Cc1ccc2ccccc2c1
active: [1] -56.4% | [2] -86.9% | [3] -82.8% | [4] -84.1% | [5] -67.7% | [6] -96.4% | [7] -69.6% | [8] -85.3%

c1ccc2c(-c3nc4ccccc4[nH]3)cccc2c1
active: [3] -19%
inactive: [1] 36% | [2] 24.3% | [4] 16.8% | [5] 17.2% | [6] 16.7% | [7] 57.5% | [8] 21.8%

CCN1CC2=C(Nc3nc(SC)[nH]c(=O)c3C2c2cc(OC)c(OC)c(OC)c2)/C(=C/c2cc(OC)c(OC)c(OC)c2)C1 (centres undefined)
inactive: [1] 97.5% | [2] 102% | [3] 93.5% | [4] 102% | [5] 86.2% | [6] 92.6% | [7] 102% | [8] 97.5%

O=C(O)CCNS(=O)(=O)c1ccc(-c2ccccc2)cc1
inactive: [1] 108% | [2] 127% | [3] 102% | [4] 95.4% | [5] 106% | [6] 108% | [7] 111% | [8] 117%

O=C(CN1CCN(c2ccc(Cl)cc2)CC1)N1CCN(c2nnc(-c3ccccc3)c(-c3ccccc3)n2)CC1
inactive: [1] 19.7% | [2] 44.9% | [3] 48.8% | [4] 46.9% | [5] 20.9% | [6] 16.7% | [7] 56.9% | [8] 36.6%

COC(=O)[C@H](Cc1cn(C)cn1)NC(=O)[C@H](Cc1ccccc1)NC(=O)Nc1cc(C(F)(F)F)cc(C(F)(F)F)c1
active: [1] -55.3% [100 µM] | [2] -95.5% [100 µM] | [3] -85.4% [100 µM] | [4] -46.2% [100 µM] | [5] -60.8% [100 µM] | [6] -91.5% [100 µM] | [7] -86.9% [100 µM] | [8] -92.2% [100 µM]

COc1ccc(-c2ccc(O)c(C(=O)/C=C/c3cc(OC)c(OC)c(OC)c3)c2)cc1
inactive: [1] 67% | [2] 90.4% | [3] 64.6% | [4] 88.6% | [5] 64.2% | [6] 68.8% | [7] 100% | [8] 79.9%

O=Cc1ccccc1C(=O)O
inactive: [1] 97.2% | [2] 102% | [3] 96.6% | [4] 102% | [5] 93.7% | [6] 99.6% | [7] 98.1% | [8] 97.9%

CCOC(=O)/C=C1/SC(=Nc2ccc(C#N)cc2)N(Cc2ccco2)C1=O
inactive: [1] 12.1% | [2] 44.8% | [3] 50.5% | [4] 12% | [5] 12.6% | [7] 64.7% | [8] 60.9%
active: [6] -61.6%

COc1cc(-c2nc3nc4sc(C)c(C)c4c(=O)n3[nH]2)cc(OC)c1OC
active: [3] 7.6%
inactive: [1] 57% | [2] 77.8% | [4] 79.1% | [5] 35.7% | [6] 75.9% | [7] 94.2% | [8] 76.6%

CC(C)=CCCC(C)c1ccc(C)c2c1OCN(CC1CCNCC1)C2 (centres undefined)
active: [1] -94.4% | [6] -37.2% | [7] -82.1%
inactive: [2] 55.8% | [3] 14.7% | [4] 28% | [5] 36.6% | [8] 38.4%

CCSc1nc(-c2ccco2)n2nc(-c3ccco3)cc2n1
inactive: [1] 22.9% | [2] 107% | [3] 111% | [4] 95.5% | [5] 22.6% | [6] 93.4% | [7] 83.7% | [8] 63.8%

O=C(CNc1ccc2c(c1)C(=O)c1ccccc1C2=O)Nc1ccc2c(c1)C(=O)c1ccccc1C2=O
active: [1] -65.5% | [2] -80.4% | [3] -82.4% | [4] -89.9% | [5] -71.1% | [6] -90.2% | [7] -93.3% | [8] -91.4%

COc1cc(/C=N/OC(=O)Nc2ccccc2)cc(OC)c1OC
inactive: [1] 100% | [2] 105% | [3] 124% | [4] 108% | [5] 108% | [6] 94.3% | [7] 106% | [8] 113%

CC(NNC(=S)N1CCCCCC1)c1ccc2ccccc2n1 (centres undefined)
inactive: [1] 29.8% | [2] 66.6% | [3] 40.6% | [4] 36% | [5] 16.5% | [6] 26.5% | [7] 36.6% | [8] 34.9%

Cc1nn2c(/C=C3/C(=O)Nc4cc(Cl)ccc43)c(-c3ccccc3)nc2s1
active: [1] -63% | [3] -14.8% | [4] -26.8% | [6] -79%
inactive: [2] 15.4% | [5] 21% | [7] 120% | [8] 78.7%

Cc1ccc(-c2c3c(N)nc(-c4ccncc4)nc3nc3c2c(C)nn3-c2ccccc2)cc1
inactive: [1] 35.6% | [2] 59.4% | [3] 31.4% | [4] 39.5% | [6] 12.7% | [7] 99.8% | [8] 74.7%
active: [5] 1.86%

CN1CCC[C@@H]1CCO[C@](C)(c1ccccc1)c1ccc(Cl)cc1
inactive: [1] 56.1% | [2] 69.1% | [3] 49.8% | [4] 80% | [5] 63.3% | [6] 47.9% | [7] 61.8% | [8] 88%

OCCN1CCN(CCCN2c3ccccc3Sc3ccc(C(F)(F)F)cc32)CC1
inactive: [1] 54.5% | [2] 53% | [5] 18.3%
active: [3] -46.1% | [4] -31.2% | [6] 2.28% | [7] -83.2% | [8] 9.9%

O=C(NN1C(=O)c2cc(C(=O)O)c(C(=O)O)cc2C1=O)c1ccncc1
inactive: [1] 102% | [2] 103% | [3] 114% | [4] 101% | [5] 98.3% | [6] 106% | [7] 103% | [8] 111%

C(=C1c2ccccc2-c2ccccc21)c1ccncc1
active: [3] -21.7%
inactive: [1] 72.2% | [2] 38.6% | [4] 17.1% | [5] 18.8% | [6] 16.4% | [7] 66.6% | [8] 18.5%
